Menin MLL FP TR – inhibitors of human menin-MLL interaction, mutant MLL peptide; O00255; Menin + Texas Red MLL mutant peptide, fluorescence polarization; Potency, µM (titrated, usually from 61.6 µM), inactives show top-dose FP activity change, negative = inhibition, actives largely listed as inhibitors; AID 1768; actives 0.23% (n = 270,000); active means well fitted inhibition curve with a large enough effect in the polarisation, with a control signal flat, not every such curve was filed as active; inconclusive means small, poorly fitted or top-dose-only effect, or effect the other way, or a change in a side signal; inactive means no such curve, though single readings can be large or run the other way; the % refers to the polarisation; further: potency means the concentration at half of the fitted maximal effect; % of control where 0% means no effect
IDH1 R132H inh – inhibitors of human mutant IDH1 R132H; Potency, µM (doses to about 76.6 µM), for inactives: top-dose activity change, negative = inhibition, actives largely listed as inhibitors; AID 602179; IDH1-R132H enzyme, NADPH consumption, diaphorase/resazurin fluorescence; actives 0.093% (n = 390,000); active means well fitted inhibition curve with a large enough effect; inconclusive means small, poorly fitted or top-dose-only effect; inactive means no such curve, though single readings can be large or run the other way; further: potency means the concentration at half of the fitted maximal effect; on the % scale 0 is the no-effect control and ±100 the full control effect; nearly all actives have a fitted effect of over 65% in size
Target sequence (O75874 whole entry R132H, stated change not applied): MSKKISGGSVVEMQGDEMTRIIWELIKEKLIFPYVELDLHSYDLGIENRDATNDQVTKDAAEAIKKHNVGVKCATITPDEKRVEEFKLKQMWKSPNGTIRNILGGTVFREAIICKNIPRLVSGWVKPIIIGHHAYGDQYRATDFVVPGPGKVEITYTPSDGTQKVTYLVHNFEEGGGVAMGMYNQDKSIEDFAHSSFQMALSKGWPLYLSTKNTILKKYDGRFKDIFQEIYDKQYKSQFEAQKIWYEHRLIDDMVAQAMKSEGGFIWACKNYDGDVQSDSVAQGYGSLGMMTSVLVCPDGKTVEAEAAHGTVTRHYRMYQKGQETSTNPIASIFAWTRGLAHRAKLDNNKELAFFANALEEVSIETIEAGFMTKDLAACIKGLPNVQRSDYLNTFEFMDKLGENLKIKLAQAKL
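IDH1-R132H (0.5 ug/mL dispensed) in pH 7.5 Tris buffer was preincubated 30 min with compound, then given a substrate mix of 0.016 mM NADPH and 2 mM alpha-KG for 80 min at room temperature; remaining NADPH was read by diaphorase/resazurin fluorescence.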
Menin MLL FP FL – menin-MLL binding inhibition, fluorescein peptide | Fluorescence polarization, fluorescein-MLL peptide displacement from menin | FP activity change, % at 61.4 µM | 290,000 tested, under 10 active; active means well fitted curve in the direction sought with a large enough effect in the polarisation, not every such curve was filed as active; inconclusive means small, poorly fitted or top-dose-only effect, or effect the other way, or a change in a side signal; inactive means no such curve, though single readings can be large or run the other way; the % refers to the polarisation; further: % of control where 0% means no effect
LDHA inh – inhibitors of human lactate dehydrogenase A; P00338; purified LDHA, NADH/diaphorase-resazurin fluorescence; stronger effect = lower value; activity change, % (values are at about 110 or 230 µM); actives 0.15% (n = 480,000); AID 1347041; in the data active means activity change below about -30%; inconclusive means mostly about -25% to -30%;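 further: plate controls were DMSO wells for no effect and wells without enzyme for full effect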
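Resorufin fluorescence (ex540/em590), read at 0 and 20 min after diaphorase/resazurin addition, reports the NADH left after a 5 min room-temperature reaction of 2 nM human LDH5 with 0.06 mM NADH and 0.2 mM pyruvate.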
Akt phos inh – Akt phosphorylation inhibition; activity change, % for hits at 50 µM; Neuro2A IGF-stimulated pAkt S473 HTRF, 20 min; stronger effect = lower value; AID 651550; actives 0.32% (n = 360,000); in the data active means activity change below about -80%; inconclusive means mostly about -51% to -80%; further: on the % scale 0 is the no-effect control and ±100 the full control effect
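Neuro2A cells (4,500/well, DMEM with 0.5% FBS) were treated with compound at a single 50 µM final concentration, stimulated with 6 nM IGF for 20 min at 37 °C, and lysed. Phospho-Akt Ser473 was read by HTRF as 665/615 ratio ×10^4.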
CXXC DNA block – inhibitors of human MLL CXXC domain-DNA interaction; MLL-CXXC / FITC-HOXA9 DNA fluorescence polarization; actives 0.037% (n = 290,000); Potency, µM (titrated, usually from 115 µM), inactives show at the top dose activity change, negative = inhibition, most hits filed as inhibitors; AID 2662; Q03164; active means well fitted inhibition curve with a large enough effect in the polarisation, with a control signal flat, not every such curve was filed as active; inconclusive means small, poorly fitted or top-dose-only effect, or effect the other way, or a change in a side signal; inactive means no such curve, though single readings can be large or run the other way; the % refers to the polarisation; further: potency means the concentration at half of the fitted maximal effect
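Purified MLL-CXXC (added from a 7 uM solution) was preincubated 5 min at ambient with pinned compounds in 50 mM Tris-HCl pH 7.5, 50 mM NaCl, 1 mM DTT, 0.05% BSA. Fluorescein-labeled HOX-A9 DNA (50 nM solution) followed, 30 min, then polarization read.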
An asterisk follows results filed as active; i = inactive; ? = inconclusive; · = no result shown; ! = a repeat was not active; [ ] = remark or other dose. The list is not random: actives were taken first. Their share in the collection is about 0.54%.

SMILES	Menin MLL FP TR	IDH1 R132H inh	Menin MLL FP FL	LDHA inh	Akt phos inh	CXXC DNA block
COC(=O)C1(C)NC(c2cccs2)C2C(=O)N(c3ccc(F)cc3)C(=O)C21 (configuration not stated)	-9.8%	11.4%	0.3	-3.3	-107.2%*	1.5%
O=C(O)COc1ccccc1-c1nc(-c2ccccc2)c(-c2ccccc2)[nH]1	?	-3.4%	-2.8	-43.4*	i	-9.4%
COc1ccc2cc(C(=O)NCCNC(C)=O)c(C)nc2c1	·	·	·	-12.4	·	·
CCOc1ccc(C2=C(C(C)=O)Sc3nnc(C)n3N2C(C)=O)cc1	·	?	·	-10.0	·	·
CCOC(=O)c1ccc(NC(=O)CN(c2cc(C(F)(F)F)ccc2Cl)S(C)(=O)=O)cc1	·	·	·	-0.6	·	·
CNC(=O)CSc1nnc(-c2ccncc2)n1Cc1ccccc1	-16.6%	-1.4%	-0.4	-16.7	-111.8%*	1.1%
O=C(Nc1ccc(Cl)cc1)c1ccc2ccccc2n1	·	·	·	4.2	·	·
COc1ccc(C2C(C#N)=C(N)N(N(C)C)C3=C2C(=O)CC(C)(C)C3)cc1 (configuration not stated)	-13.5%	-0.5%	3.5	-3.9	i	-13.2%
CC(=O)Nc1ccc(Cc2ccncc2)cc1	3.2%	-12.4%	-0.4	-4.5	-112.8%*	-2.8%
CCOC(=O)c1[nH]c(C)c(/C(O)=C2\C(=O)C(=O)N(CCCN3CCOCC3)C2c2cccs2)c1C (configuration not stated)	·	0.1%	6.1	-6.4	i	-5.9%
O=C(O)C[C@@H]1C(=O)O[C@@H]2C(COC(=O)c3cc(O)c(O)c(O)c3)O[C@@H](OC(=O)c3cc(O)c(O)c(O)c3)[C@@H](OC(=O)c3cc(O)c(O)c4c3[C@H]1[C@H](O)C(=O)O4)[C@H]2OC(=O)c1cc(O)c(O)c(O)c1 (some centres not stated)	·	·	11.8	·	·	28.2µM*
CC(C)Oc1ccc2ccccc2c1/C=C(\C#N)c1nc2ccccc2[nH]1	·	·	·	-30.4*	·	·
COc1cccc(-c2nc(-c3ccccc3)c(-c3ccccc3)[nH]2)c1OCC(=O)O	?	-8.5%	0.7	-10.3	i	-23.7%
Cc1c(C(=O)NNC(=O)Nc2ccc([N+](=O)[O-])cc2)oc2ccccc12	?	-17.9%	0.3	-43.6*	i	3.4%
CNS(=O)(=O)c1cc(-c2n[nH]c(=O)c3ccccc23)ccc1C	·	·	·	-1.6	·	·
Cc1ccccc1S(=O)(=O)N1C[C@H]2CON(C)[C@H]2C[C@H]1c1cccc(-c2ccccc2)c1	·	-1.2%[38.3 µM]	·	2.6	i	·
O=C(c1cccnc1)N1CCN(Cc2ccccc2Br)CC1	·	1.7%	1.0	-31.5*	i	-6.9%
COc1ccc(NS(=O)(=O)c2cc(NC(=O)CCNC(C)=O)ccc2N2CCCCC2)cc1	·	4.7%	·	0.1	i	·
COc1ccc(CN2CCN(Cc3cccc(OC)c3OC)CC2)cc1	·	·	·	-0.3	·	·
COc1ccccc1-c1nnc(SCc2ccccn2)n1C	-14.9%	-2.6%	-0.5	-8.6	i	2.5%
CN(CCOc1ccccc1F)C(=O)c1cnc2ccccc2n1	·	·	·	-3.5	·	·
Nn1c(SCC(=O)NC2CCCc3ccccc32)nnc1-c1cccs1 (configuration not stated)	-2.7%	-1.7%	-1.6	2.0	-103.4%*	-8.0%
COc1cccc(CN2CCN(Cc3cc(OC)c(OC)c(OC)c3)CC2)c1OC	-5.9%	-3.6%	-2.1	-35.0*	i	3.1%
CN1OC[C@@H]2CN(S(=O)(=O)c3cccc4ccccc34)[C@H](c3ccc(-c4ccccc4)cc3)C[C@@H]21	·	-12.2%	·	-30.3*	i	·
Cc1ccc(NC(=O)c2ccc(S(=O)(=O)N3CCCCC3)cc2)cc1	-10.0%	3.4%	-1.4	-14.5	i	14.6%
SMILES	Menin MLL FP TR	IDH1 R132H inh	Menin MLL FP FL	LDHA inh	Akt phos inh	CXXC DNA block
N#Cc1c(N)n[nH]c1CCCCCNC(=O)Cc1ccc(-c2ccccc2)cc1	·	·	·	1.4	·	·
CCCC(=O)Nc1sc2c(c1C#N)CCC(C(C)(C)C)C2 (configuration not stated)	·	·	·	-23.8	·	·
COc1ccc(NS(=O)(=O)c2cc(NC(=O)/C=C/c3cc(OC)ccc3OC)ccc2N2CCCCC2)cc1	10µM*	1.0%	0.3	1.7	i	2.6%
CCS(=O)(=O)N1CCN(Cc2ccccc2OC)CC1	?	2.5%	-0.4	-31.5*	i	-9.6%
COc1c(Cl)cc(Cl)cc1CNC12CC3CC(CC(C3)C1)C2	·	·	·	-1.9	·	·
C(=C\c1ccccn1)/c1ccccn1	12.6µM*	3.1%	-20.3	-2.6	i	9.1%
Cc1ccc(/C=C(/C#N)C(=O)c2ccccc2)o1	·	·	·	9.0	·	·
Cc1oc(-c2ccccc2)nc1C(=O)Nc1ccc(S(=O)(=O)N(C)Cc2ccccc2)cc1	·	·	·	1.0	·	·
O=C(CCn1nc(-c2ccccc2)c2ccccc2c1=O)NCc1ccccc1	·	·	·	6.9	·	·
COc1cc(OC)cc(C(=O)Nc2cc(NC(=O)c3ccco3)ccc2OC)c1	-1.1%	6.0%	3.5	2.2	i	-16.0%
CC(C)Cn1nc(C(=O)N(C)c2cccc(C#N)c2)c2ccccc2c1=O	·	·	·	-3.1	·	·
CC(Cc1ccco1)NC(=O)c1ccc(Cl)c(S(C)(=O)=O)c1 (configuration not stated)	·	·	·	-37.2*	·	·
O=C(CSc1nc2ccccc2s1)N1c2ccccc2Sc2ccc(Cl)cc21	20µM*	7.0%	-4.2	-7.0	i	23.2%
O=C(Nc1nnc(Cc2ccccc2)s1)c1cccs1	-16.9%	0.9%	3.3	-8.8	-81.9%*	1.3%
Nc1nonc1-c1nc2ccccc2n1CC(=O)N/N=C\c1ccc(-c2ccc(Cl)cc2)o1	10µM*	-8.0%	11.0	-5.5	i	49.2%
COc1ccc(-c2nc(NC(C)=O)sc2-c2ccc(OC)cc2)cc1	10.6%	-0.1%	-3.8	-12.4	i	14.7%
CCc1ccc(NC(=O)c2nc3ccccc3nc2N2CCCC2)cc1	·	·	·	-31.0*	·	·
O=C(NCc1ccccc1)c1cc(S(=O)(=O)N2CCOCC2)ccc1F	-9.9%	-0.4%	9.1	-1.1	-114.2%*	1.9%
O=C(CCS(=O)(=O)c1ccc(Br)cc1)N1CCN(Cc2ccccc2)CC1	?	0.3%	0.8	-3.3	-109.3%*	0.7%
Cc1cc(F)ccc1S(=O)(=O)Nc1ccccc1C(=O)Nc1ncn[nH]1	1.0%	4.2%	6.2	0.5	i	-10.7%
Cc1ccc(-c2csc3ncnc(-n4nc(C)cc4N)c23)cc1	-10.8%	3.1%	2.8	-5.1	i	-8.7%
C[n+]1cnc(-c2ccccc2)cc1-c1ccccc1	-7.8%	-0.7%	0.3	-48.5*	i	8.6%
O=C(CN(Cc1ccco1)C(=O)CNS(=O)(=O)c1ccccc1)NCc1ccccc1	-0.9%	0.6%	6.8	-0.1	-120.1%*	-3.9%
